The values that follow come from the supplement of paper PMC11060735.

“And” between values parts separate entries of the source, which are not always exact repeats. Identical values can stand only once. Counter-ions that a name gives are not always drawn. ± gives the standard deviation of the averaged measurements. In all, about 1,800 compounds were measured (“GFP- (p16Ink4a-) cell count relative to negative-control wells”: median about 0.99, lowest 2% from about 0.5 on). This excerpt belongs to a sample that is enriched for the lowest values.

For the assay, the system named is mouse p16Ink4a+/- lung fibroblasts (INKBRITE, bleomycin-injured). As to the kind of experiment: GFP- (p16Ink4a-) cell count relative to negative-control wells (fold of vehicle); higher = more p16Ink4a- cells surviving. Conditions: 1 µM; 3 days.
As to `CCC[C@@H]1C[C@@H](C(=O)N[C@H](C(C)Cl)[C@H]2O[C@H](SC)[C@H](O)[C@@H](O)[C@H]2O)N(C)C1` (stereo not given in full) [Clindamycin HCl], the GFP- was 0.865 and 1.15.
On to `CCN(CC)CCCCNc1ncc2cc(-c3cc(OC)cc(OC)c3)c(NC(=O)NC(C)(C)C)nc2n1`, for which the GFP- is 0.935.
Take `COCC(=O)NC/C=C/c1ccc2ncnc(Nc3ccc(Oc4ccc(C)nc4)c(C)c3)c2c1`: the GFP- turned out to be 1.06.
`COc1ccc(-c2nc(N3CCOCC3)c3sc(CN(C)c4ncc(C(=O)NO)cn4)cc3n2)cn1` [Fimepinostat] gave a GFP- of 0.491 ± 0.025.
For `CCCCc1ncc(/C=C(\Cc2cccs2)C(=O)O)n1Cc1ccc(C(=O)O)cc1` [Eprosartan] the value was 0.961; for `Nc1ccccc1NC(=O)c1ccc(CNc2nccc(-c3cccnc3)n2)cc1` [Mocetinostat], 0.436 ± 0.22; for `CNCc1ccc(-c2[nH]c3cc(F)cc4c3c2CCNC4=O)cc1` [Rucaparib], 0.817 ± 0.037.
Then `Cc1ccc(NC(=O)c2ccc(CN3CCN(C)CC3)cc2)cc1Nc1nccc(-c2cccnc2)n1` [Imatinib, Imatinib Mesylate], with 1.04 and 0.966; and `CCOC(=O)c1c(CSc2ccccc2)n(C)c2cc(Br)c(O)c(CN(C)C)c12` [Arbidol HCl], with 0.933.
For `O=C(NCc1ccccc1)c1csc(Nc2ccncn2)n1` [Thiazovivin] the value was 1.04.
`Cn1nc(C(C)(C)C)cc1C(=O)N[C@@H](Cc1cccc(Cl)c1)C(=O)NCC#N` [Cathepsin Inhibitor 1] came in with a GFP- of 1.01.
Consider `Cc1ccc(S(=O)(=O)/C=C/C#N)cc1`, for which the GFP- worked out at 0.854.
Then `C[C@H]1C[C@@H]2[C@H]([C@@H](O)C[C@@]3(C)[C@H]2CC[C@]3(O)C(=O)CO)[C@@]2(C)C=CC(=O)C=C12` [Methylprednisolone], with 0.847; and `C[N+](C)(C)CC(O)CC(=O)O` (stereo not drawn) [Carnitine Hydrochloride, Carnitine (dl) Hydrochloride], with 1.1; and `O=C(/C=C/c1ccc(CN(CCO)CCc2c[nH]c3ccccc23)cc1)NO` [Dacinostat], with 0.556 ± 0.066.
As to `Cc1[nH]c(/C=C2\C(=O)Nc3ccc(S(=O)(=O)N(C)c4cccc(Cl)c4)cc32)c(C)c1C(=O)N1CCN(C)CC1`, the GFP- is 0.704.
`N[C@H]1C[C@@H]1c1ccc(-c2cccc(O)c2)cc1` returned a GFP- of 1.01 ± 0.044.
`Cc1ccc(NC(=O)C2(c3ccc4c(c3)OC(F)(F)O4)CC2)nc1-c1cccc(C(=O)O)c1` [Lumacaftor] showed a GFP- of 0.94.
`CC(C)c1nc(CN(C)C(=O)N[C@@H](CCN2CCOCC2)C(=O)N[C@H](CC[C@H](Cc2ccccc2)NC(=O)OCc2cncs2)Cc2ccccc2)cs1` [Cobicistat] registered a GFP- of 1.04.
For `CC(=O)O[C@]1(C(C)=O)CC[C@H]2[C@@H]3C[C@H](C)C4=CC(=O)C=C[C@]4(C)[C@@]3(F)[C@@H](O)C[C@@]21C` [Fluorometholone Acetate] the value was 1.14; for `COc1ccc(-c2ccc3ncc4c(c3c2)n(-c2ccc(N3CCNCC3)c(C(F)(F)F)c2)c(=O)n4C)cn1`, 0.4; for `CCOC(=O)c1ccc(C#Cc2ccc3c(c2)C(C)(C)CCS3)nc1` [Tazarotene], 1.05.
Then `O=C(O)CCc1ccc(NCc2cccc(Oc3ccccc3)c2)cc1`, with 0.98; and `CCOc1ccc2ccccc2c1C(=O)N[C@@H]1C(=O)N2[C@@H]1SC(C)(C)[C@@H]2C(=O)O` [Nafcillin Sodium], with 0.94.
Turning to `Nc1nc(N)c(N=O)c(OCC2CCCCC2)n1`, the GFP- amounted to 1.07.
Compound `CC(=O)SCC(Cc1ccccc1)C(=O)NCC(=O)OCc1ccccc1` (stereo not given) [Racecadotril] displayed a GFP- of 0.972.
For `Nc1cc(C(F)(F)F)c(-c2cc(N3CCOCC3)nc(N3CCOCC3)n2)cn1` [Buparlisib] the value was 0.719; for `Nc1ccc(-c2ccc3ncc4ccc(=O)n(-c5cccc(C(F)(F)F)c5)c4c3c2)cn1` [Torin 2], 0.456; for `CC(=O)O[C@H]1C(=O)[C@@]2(C)C([C@H](OC(=O)c3ccccc3)[C@]3(O)C[C@H](OC(=O)[C@H](O)[C@@H](NC(=O)c4ccccc4)c4ccccc4)C(C)=C1C3(C)C)[C@]1(OC(C)=O)CO[C@@H]1C[C@@H]2O` (stereo not given in full) [Taxol, Paclitaxel], 0.505.
As to `Sc1ncnc2[nH]cnc12` [Mercaptopurine], the GFP- is 1.05.
The compound `Cc1ccc([N+](=O)[O-])cc1S(=O)(=O)N(C)/N=C/c1cnc2ccc(Br)cn12` came in with a GFP- of 0.385.
As to `O=C1c2cccc(O)c2C(=O)c2c(O)cc(CO)cc21` [Aloe-emodin], the GFP- was found to be 1.13.
Then `Cc1[nH]c2ccccc2c1CCNCc1ccc(/C=C/C(=O)NO)cc1` [Panobinostat], with 0.50294 ± 0.0002; and `CC(C(=O)O)c1ccc2c(c1)CC(=O)c1ccccc1S2` (stereo not given) [Zaltoprofen], with 1.01.
For `O=C(Nc1ccccc1-c1cn2c(CN3CCNCC3)csc2n1)c1cnc2ccccc2n1` the value was 0.752 and 0.432; for `Oc1cc2c(cc1O)[C@@H]1c3ccc(O)c(O)c3OC[C@]1(O)C2` [Hematoxylin], 0.962; for `CCn1cc(-c2ccnc3[nH]c(-c4cccc(CN(C)C)c4)cc23)c(-c2ccc(NC(=O)N(C)C)cc2)n1`, 0.658 ± 0.17.
`COc1cccc2c1C(=O)c1c(O)c3c(c(O)c1C2=O)C[C@@](O)(C(=O)CO)C[C@@H]3O[C@H]1C[C@H](N)[C@H](O)[C@H](C)O1` [Doxorubicin] gave a GFP- of 0.72.
On to `C[C@@H]1CN(c2c(F)c(N)c3c(=O)c(C(=O)O)cn(C4CC4)c3c2F)C[C@H](C)N1` [Sparfloxacin], for which the GFP- was 1.02.
For `C=CCc1cccc(/C=N/NC(=O)CN2CCN(Cc3ccccc3)CC2)c1O` the value was 0.654.
Then `CCNC(=O)c1[nH]nc(-c2cc(Cl)c(O)cc2O)c1-c1ccc(OC)cc1`, with 0.89.
As for `Cc1c[nH]c(-c2cnc(NCCNc3ccc(C#N)cn3)nc2-c2ccc(Cl)cc2Cl)n1`, the GFP- worked out at 1.14.
Then `COc1cc2nc(N3CCN(C(=O)C4CCCO4)CC3)nc(N)c2cc1OC` (stereo not given) [Terazosin], with 0.942; and `COc1ccc(-c2ccc3cc(C(=O)O)ccc3c2)cc1C12CC3CC(CC(C3)C1)C2` [Adapalene], with 1.05; and `Cn1c(=O)cc(N2CCC[C@@H](N)C2)n(Cc2cc(F)ccc2C#N)c1=O` [Trelagliptin], with 0.941.
